# Measured values taken from PMC12431657, “Discovery and mechanistic insights of dibenzoylmethane as a broad spectrum inhibitor of coronavirus” (PLOS Pathogens, 2025).
# Test system: HCoV-229E
# Parameters: species or system Huh-7
# Details: 24 h, 10 µM; inhibitor
structure (smiles),measurement,value
C=C1C(=O)O[C@@H]2[C@H]3O[C@]3(C)CC/C=C(\C)CC[C@@H]12 [Parthenolide],229E Inhibition rate,24.7
